According to PubChem BioAssay AID493025 (Johns Hopkins Ion Channel Center, 2011):
Hit rate of the full screen: of about 1,000 compounds, about 570 (57%) were called active. The rule behind the calls is not given here. The set was probably picked from earlier hits. A selection follows.

What follows are molecules tested against Potassium voltage-gated channel subfamily KQT member 2 (Rattus norvegicus) (UniProt O88943) (assay: rat KCNQ2 potassium channel inhibitors, confirmation, cell-based, thallium flux (AID 493025;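 for activity change, negative = inhibition: 0% = vehicle wells and values are ratio percent relative to vehicle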)). Conditions: KCNQ2-expressing cells, at 10 µM; activity change, negative = inhibition: stronger effect = lower value; outcome: inhibition.
Potassium voltage-gated channel subfamily KQT member 2 (Rattus norvegicus), sequence (O88943 whole entry, looked up): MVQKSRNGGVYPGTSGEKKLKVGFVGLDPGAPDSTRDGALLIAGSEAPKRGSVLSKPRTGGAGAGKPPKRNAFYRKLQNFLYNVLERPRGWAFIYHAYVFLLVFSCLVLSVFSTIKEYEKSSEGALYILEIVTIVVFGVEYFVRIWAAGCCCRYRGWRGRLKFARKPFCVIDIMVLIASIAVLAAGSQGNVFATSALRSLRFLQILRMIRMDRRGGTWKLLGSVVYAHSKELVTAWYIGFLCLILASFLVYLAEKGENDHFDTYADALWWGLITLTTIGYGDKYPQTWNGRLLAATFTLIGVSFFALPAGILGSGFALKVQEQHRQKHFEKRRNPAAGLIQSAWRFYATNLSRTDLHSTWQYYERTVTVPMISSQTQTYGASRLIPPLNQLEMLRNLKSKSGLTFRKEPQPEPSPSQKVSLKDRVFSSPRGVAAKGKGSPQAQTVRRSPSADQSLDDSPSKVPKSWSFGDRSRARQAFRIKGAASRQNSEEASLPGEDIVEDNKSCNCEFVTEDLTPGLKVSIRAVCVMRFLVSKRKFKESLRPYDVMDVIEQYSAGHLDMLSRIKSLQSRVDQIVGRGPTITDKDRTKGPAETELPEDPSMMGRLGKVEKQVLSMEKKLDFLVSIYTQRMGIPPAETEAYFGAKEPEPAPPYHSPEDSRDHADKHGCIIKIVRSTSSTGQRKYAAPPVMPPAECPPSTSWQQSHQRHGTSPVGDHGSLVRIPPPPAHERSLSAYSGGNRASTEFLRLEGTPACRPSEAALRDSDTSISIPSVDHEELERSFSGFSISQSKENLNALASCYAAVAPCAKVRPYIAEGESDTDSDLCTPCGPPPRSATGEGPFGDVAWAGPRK

SMILES | activity change, negative = inhibition
C=CCn1c(SCC(=O)/C(C#N)=C(\C)N)nc2sc(C)c(C)c2c1=O | inactive
CSCc1cc(N(C)C)nc(SCc2ccc(Cl)cc2Cl)n1 | -19.5% (active)
Fc1ccc2[nH]c3c(N4CCSCC4)ncnc3c2c1 | -38.5% (active)
CC(C)C(NC(=O)OCc1ccccc1)C(=O)OCC(=O)N1C(C)CCCC1C (stereo unspecified) | inactive
COc1ccc(CN(C)C(C)C(=O)NC2CCCc3ccccc32)cc1 (stereo unspecified) | -19.5% (active)
COc1ccc(Cl)cc1NC(=O)CN(C)Cc1ccc(OC)c(OC)c1 | inactive
CCc1ccc2ncc(C(=O)c3ccccc3)c(N3CCOCC3)c2c1 | -20.5% (active)
CN(Cc1ccccc1F)C(=O)C(Cc1ccccc1)NC(=O)c1ccccc1 (stereo unspecified) | -29% (active)
CC(NC(=S)NNS(=O)(=O)c1ccc(C(C)(C)C)cc1)c1ccccc1 (stereo unspecified) | inactive
Cc1ccc(C2=Nc3c(ccc4ccccc34)C(c3ccncc3)=NN2)cc1 | inactive
O=C(Nc1ccccc1Cl)/C(Cl)=C(\Cl)S(=O)c1ccccc1 (stereo unspecified) | -22.5% (active)
COC(=O)C1=C(C)N(C(C)c2ccccc2)C(=O)/C1=C\c1ccco1 (stereo unspecified) | -22.5% (active)
CCOC(=O)C(C)Sc1nc2ccccc2c(=O)n1CC1CCCCC1 (stereo unspecified) | -32% (active)
Cc1ccc(N2C(=O)C3C(c4ccccc4)(C2=O)C3(c2ccccc2)c2ccccc2)cc1 (stereo unspecified) | inactive
Cc1nc2ccccc2c(-c2ccccc2)c1C(=O)c1ccccc1 | -31% (active)
CCOC(=O)N1CCC(N(CCOC)C(=O)Nc2ccc(C)c(C)c2)CC1 | -33% (active)

SMILES | activity change, negative = inhibition
CC(C(=O)NCC1CCCCC1)N(C)Cc1cccc(Cl)c1 (stereo unspecified) | -47% (active)
CC(C)N(C(=O)CSc1nc(COc2ccccc2)nc2ccccc12)C(C)C | -42.5% (active)
CCc1ccc(-c2cc(C(=O)NCc3ccco3)c3ccccc3n2)s1 | inactive
O=C(OCC(=O)N(CCc1ccccc1)Cc1ccccc1)c1ccccc1[N+](=O)[O-] | inactive
Cc1ccc(C(C)C)cc1OCC(=O)Nc1ccccc1N1CCCC1 | inactive
CCc1ccccc1NC(=O)/C(=C/c1ccccc1)c1ccccc1 | -33% (active)
Cc1cccc(C(=O)OC(C)C(=O)NC2CCCc3ccccc32)c1O (stereo unspecified) | -27% (active)
Cc1ccccc1N1CCN(CC(=O)NCc2ccc(Cl)cc2)CC1 | inactive
Cc1ccccc1C(=O)Nc1ccccc1Sc1ccccc1 | -26% (active)
Cc1ccc(C(=O)c2c(NC(=O)c3ccccc3)sc(C)c2C)cc1 | -21% (active)
O=C(Nc1ccc(Cl)c(Cl)c1)N1CC=C(c2ccccc2)CC1 | inactive
COc1cccc(COc2ccc(N(C)S(=O)(=O)c3ccccc3)cc2)c1 | inactive
CCc1ccc(-c2nn(-c3ccccc3)cc2CSC(=N)N)cc1 | -37.5% (active)
C=CS(=O)c1sc(Cl)c(N2CCOCC2)c1[N+](=O)[O-] (stereo unspecified) | -32.5% (active)
CC(C)[C@H](NC(=O)OCc1ccccc1)C(=O)OCc1ccccc1 | -23.5% (active)
